# Data: ChEMBL document CHEMBL4513135, “CO-ADD screening of IQOG CSIS (Spain) compounds”
# Values joined by “and” are separate entries in the source; they are usually repeats but may differ in a detail not shown here. Equal values may be shown once. Results with a measured potency or affinity are listed apart.
# Assays:
# Staphylococcus aureus = details: Concentration 32 ug.mL-1, ASSAY_TEST Inhibition of Bacterial Growth, detection method Absorption (OD600), MEDIA CAMHB, plate type 384well, NBS, CORNING #3640, time 18 hr
# Escherichia coli = details: Concentration 32 ug.mL-1, ASSAY_TEST Inhibition of Bacterial Growth, detection method Absorption (OD600), MEDIA CAMHB, plate type 384well, NBS, CORNING #3640, time 18 hr
Structure (SMILES),Inhibition (Staphylococcus aureus) [%],Inhibition (Escherichia coli) [%],Inhibition (Staphylococcus aureus; 32 ug/mL),Inhibition (Escherichia coli; 32 ug/mL)
CC1Cc2c(Br)nc3nc4c(c(N)c3c2NC1=O)CCCC4 (stereo not drawn),27.55,-12.78,,
CCOC(=O)C1=C(C)OC(N)=C(C#N)C1c1ccccc1OC (stereo not drawn),23.12,-9.51,,
COc1nc(Cl)c(C#N)c(-c2ccccc2)c1C#N,35.41,-14.05,,
C#CCNc1nc(Cl)c(C#N)c(-c2ccccc2)c1C#N,4.06,10.8,,
C#CCN(C)c1nc(NC2CCN(Cc3ccccc3)CC2)c(C#N)c(-c2ccccc2)c1C#N,0.44,-3.84,,
COc1ccc(C2C(C#N)=C(N)Oc3c2ccc2ccccc32)cc1 (stereo not drawn),21.39,-6.99,,
NNC(=O)c1c[nH]c2ccc(OCc3ccccc3)cc12,2.88,0.02,,
C#CCN(Cc1ccccc1)c1nc(N)c(C#N)c(-c2ccccc2)c1C#N,11.64,-2.54,,
CC(=O)O[C@H]1CC[C@H](NC(=O)c2ccccc2)CC1,27.4,-7.44,,
Cn1ccnc1C1c2c(nc3c(c2N)CCC3)Oc2ccc3ccccc3c21 (stereo not drawn),25.1,-9.44,,
COc1ccc2c(c1)cc(CN)n2C,13.26,5.66,,
Cc1ccc2[nH]c(=O)c(C=O)cc2c1,3.11,-7.4,,
O=Cc1cc2ccccc2nc1Cl,19.39,16.87,,
COc1cccc(-c2c(C#N)c(=O)oc3c2ccc2ccccc23)c1,13.24,14.42,,
COC(=O)C(=Cc1ccccc1)NC(=O)c1ccccc1,11.82,6.08,,
C#CCN(C)c1cc(C)nc(C)n1,21.48,-8.55,,
CC(C)NNC(=O)Cc1c[nH]c2ccccc12,11.42,9.11,,

Structure (SMILES),Inhibition (Staphylococcus aureus) [%],Inhibition (Escherichia coli) [%],Inhibition (Staphylococcus aureus; 32 ug/mL),Inhibition (Escherichia coli; 32 ug/mL)
N#Cc1c(N)nc2[nH]nc(N)c2c1-c1ccccc1,40.83,-6.5,,
Cc1ccc(C(O)SNNc2ncnc3c2cnn3-c2ccccc2)cc1 (stereo not drawn),13.51,11.76,,
C#CCNc1nc(OC)c(C#N)c(-c2ccccc2)c1C#N,49.28,-4,,
Cc1[nH]nc2c1C(c1ccc(O)c(O)c1)C(C#N)=C(N)O2 (stereo not drawn),9.09,8.02,,
N#Cc1c(NC2CCC(Cc3ccccc3)CC2)nc(NC2CCN(Cc3ccccc3)CC2)c(C#N)c1-c1ccccc1 (stereo not drawn),4.21,-8.77,,
C=CCNc1[nH]c2ccc(O)cc2c1C#N,32.95,-4.66,,
N#CC1=C(N)Oc2ccc3ccccc3c2C1c1ccc(O)cc1 (stereo not drawn),42.7,-6.77,,
O=C1NC(=S)N/C1=C\c1ccccc1,13.95,8.87,,
Cn1ccnc1C1c2ccc3cccnc3c2Oc2nc3c(c(N)c21)CCCCC3 (stereo not drawn),21.02,-10.34,,
O=Cc1c[nH]c2ccccc12 [3-FORMYLINDOLE],16.72,17.3,,
C=C1CN(C)c2c(C#N)c(-c3ccccc3)c(C#N)c(=N)n21,11.22,-20.05,,
COc1ccc(-c2c(C#N)c(=O)oc3c2ccc2ccccc23)cc1,,,29.57% and 19.64%,-26.6% and -23.12%
CC1Cc2c(Cl)nc3nc4c(c(N)c3c2NC1=O)CCCC4 (stereo not drawn),46.7,-7.98,,
C#CCN(C)Cc1cc2cc(OCCCC3CCN(Cc4ccc(OC)c5ncccc45)CC3)ccc2n1C,8.98,-14.67,,
COc1cc(C2C(C#N)=C(N)Oc3ccc4ccccc4c32)ccc1O (stereo not drawn),37.28,-11.46,,
CCOC(=O)c1cc(C#N)c(N)nc1C,8.2,-11.35,,
COc1ccccc1C1c2ccc3ccccc3c2Oc2nc3c(c(N)c21)CCCC3 (stereo not drawn),0.62,3.02,,
